This is part of a sample that, as a whole, favours compounds with a hit. Of some 79,000 tested, about 15% had one in any assay. Values without a mark were called inactive. Active and inactive are the calls of the source. Cut-off read from the data, not from the text of the source: active = growth inhibition above about 70%; inactive = the rest.

A short description of assay [1]: NCI Yeast Anticancer Drug Screen. Data for the rad50 strain (AID 155).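 Note: 0% = growth of vehicle-only cultures of the same strain.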 The note with it: S. cerevisiae rad50 strain growth inhibition; at 50.0 µM; stronger effect = higher value. In a few lines: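 Inhibition values express reduced yeast growth in compound-treated cultures relative to vehicle-treated controls.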
The nature of assay [2]: NCI Yeast Anticancer Drug Screen. Data for the mec2-1 strain (AID 157). As to conditions: S. cerevisiae mec2-1 strain, at 50.0 µM, stronger effect = higher value. In a few lines: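 Growth inhibition is read against vehicle-treated controls after compound exposure of the mec2-1 yeast strain, which is defective in DNA damage repair or cell cycle control.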
The nature of assay [3]: NCI Yeast Anticancer Drug Screen. Data for the sgs1 mgt1 strain (AID 161).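 Note: 0% = growth of cultures given vehicle only.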 The note with it: S. cerevisiae sgs1 mgt1 strain, at 50.0 µM, stronger effect = higher value. In a few lines: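 Percent growth inhibition was derived by comparing compound-exposed mutant yeast with vehicle-exposed cultures. The strain carries alterations in DNA damage repair.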
Assay [4] is described as follows: NCI Yeast Anticancer Drug Screen. Data for the cln2 rad14 strain (AID 165).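 Note: 0% = growth equal to vehicle treated cultures.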 The note with it: S. cerevisiae cln2 rad14 strain, at 50.0 µM, stronger effect = higher value. In a few lines: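 Growth inhibition, relative to vehicle-treated controls, is the read-out. The test organism is a yeast strain with defined genetic alterations, cln2 rad14.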
Assay [5] can be described thus: NCI Yeast Anticancer Drug Screen. Data for the bub3 strain (AID 167). The note with it: S. cerevisiae bub3 mutant strain, at 50.0 µM, stronger effect = higher value. The method, boiled down: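 Steps: expose the mutant yeast strain to compound; grow alongside vehicle-treated cultures; measure growth; express inhibition against the vehicle cultures.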
Assay [6] can be described thus: NCI Yeast Anticancer Drug Screen. Data for the mlh1 rad18 strain (AID 175). As to conditions: S. cerevisiae mlh1 rad18 strain growth inhibition; at 50.0 µM; stronger effect = higher value. The method, boiled down: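 Cells of a genetically altered yeast strain, deficient in DNA damage repair, were treated with compound. Their growth was then compared with that of vehicle-treated cultures to give inhibition.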

On to `C/C=C/C=C\C(=O)C1c2cccc(O)c2C(=O)c2c(O)cc(C)cc21` (stereo unspecified), for which the growth inhibition was 40.4% in assay [1]; 20.9% in assay [2]; 12.3% in assay [3]; 29.6% in assay [4]; 37.5% in assay [5]; 34.1% in assay [6].
Regarding `CCC(CC)C(=O)NC(=O)NC(N)=O`, the growth inhibition in assay [1] was 2.7%; in assay [2], 1.4%; in assay [3], 3.35%; in assay [4] it was -4.7%; in assay [5], 6.55%; in assay [6] it was -3.55%.
On to `CC1COC(C(C)C)(C(C)C)O1` (stereo unspecified), for which the growth inhibition in assay [1] is -8.6%; in assay [2], -30.1%; in assay [3] it was -4.2%; in assay [4] it was -10%; in assay [5], -2.7%; in assay [6], 22.4%.
Regarding `O=C(O)c1ccc(N2CCOCC2)cc1`, the growth inhibition in assay [1] is -20%; in assay [2], -13.5%; in assay [3], -15.4%; in assay [4], -15.6%; in assay [5], -9.3%; in assay [6], 6.6%.
With `Cc1ccnc2c1NC(=O)c1cccnc1N2C1CC1`, the growth inhibition in assay [1] is 2.35%; in assay [2], -1.95%; in assay [3], -8.6%; in assay [4] it was -9.35%; in assay [5], 6%; in assay [6], 20.8%.
Turning to `CCOC(=O)c1sc(C(=O)OCC)c2c1-c1cccc3cccc-2c13`, the growth inhibition is -35.6% in assay [1]; 13.1% in assay [2]; 4.35% in assay [3]; -48% in assay [4]; 15.1% in assay [5]; -9.95% in assay [6].
`O=C(O)CSc1ccn(Cc2ccccc2)c1`: the growth inhibition in assay [1] was -8.15%; in assay [2], -18.5%; in assay [3], -43.1%; in assay [4], -22.8%; in assay [5], -56.8%; in assay [6], -22.6%.
As to `O=C(O)C(CO)c1ccccc1` (stereo unspecified), the growth inhibition in assay [1] is 0.15%; in assay [2] it was -1.3%; in assay [3], -4.55%; in assay [4], -4.65%; in assay [5], 10.6%; in assay [6], -2.75%.
On to `NC(=O)C1CCCCC1C(N)=O` (stereo unspecified), for which the growth inhibition was -15% in assay [1]; -20.1% in assay [2]; -25.6% in assay [3]; -29.5% in assay [4]; -27.8% in assay [5]; -15.3% in assay [6].
In the case of `COC(=O)C(=O)c1c(C(=O)OC)nc2nnc(N)n2c1-c1ccc(OC)cc1`, the growth inhibition was -13.4% in assay [1]; 0.6% in assay [2]; -0.5% in assay [3]; -26.5% in assay [4]; 8.2% in assay [5]; -14.9% in assay [6].
In the case of `O=C(CCl)N1CCC(CC2(c3cc4ccccc4[nH]3)OCCO2)CC1`, the growth inhibition in assay [1] is -0.95%; in assay [2] it was 15.2%; in assay [3] it was 29.9%; in assay [4] it was -5.05%; in assay [5] it was 10.1%; in assay [6], 1.15%.
On to `CCCCCCCCNC(=O)CBr`, for which the growth inhibition is 5.3% in assay [1]; 9.85% in assay [2]; 22.8% in assay [3]; -25.4% in assay [4]; 13.3% in assay [5]; 6.15% in assay [6].
In the case of `Cc1ccc(C(=O)c2ccc(O)cc2)cc1`, the growth inhibition in assay [1] was -25.4%; in assay [2], -7.65%; in assay [3] it was -6.5%; in assay [4] it was -21.8%; in assay [5], -7.6%; in assay [6], -14.2%.
On to `Brc1cnc2nc(Cc3ccccc3)[nH]c2c1`, for which the growth inhibition in assay [1] was 5.05%; in assay [2], 7.7%; in assay [3], 17.3%; in assay [4], -52.3%; in assay [5] it was 27%; in assay [6], 2.9%.
With `Cc1cnc(Sc2ncccc2[N+](=O)[O-])nc1`, the growth inhibition in assay [1] is 33%; in assay [2], 5.75%; in assay [3], 22.8%; in assay [4], 25.6%; in assay [5] it was -3.1%; in assay [6] it was 6.7%.
On to `COc1cc(C2c3cc4c(cc3[C@@H](OC3OC5CO[C@@H](C)OC5C(O)C3O)[C@H]3COC(=O)C23)OCO4)cc(OC)c1OC` (stereo partly specified), for which the growth inhibition in assay [1] is 2.4%; in assay [2], -36.1%; in assay [3], -21.9%; in assay [4], 12.4%; in assay [5], -16.7%; in assay [6], -83.5%.
With `COc1ccc(C)cc1CC(=O)O`, the growth inhibition in assay [1] was 7.5%; in assay [2], 3.05%; in assay [3], -21.4%; in assay [4], 4.1%; in assay [5], 6.25%; in assay [6], -9.2%.
Consider `CC1CC([NH-])C([NH-])C(C)(C)C1.[Cl][Pt+2][Cl]` (stereo unspecified), for which the growth inhibition in assay [1] was -4.35%; in assay [2] it was -4.25%; in assay [3], -9.95%; in assay [4], -12.2%; in assay [5] it was -10.8%; in assay [6], -49.2%.
Take `CCCCCCCCCCCCCCCCCC[N+]1(C)CCOCC1`: the growth inhibition was 99.2% (active) in assay [1]; 99.5% (active) in assay [2]; 99.1% (active) in assay [3]; 98.7% (active) in assay [4]; 99.2% (active) in assay [5]; 99.5% (active) in assay [6].
`Cc1nc(CC#N)n[nH]1`: the growth inhibition in assay [1] is 24.5%; in assay [2], 18%; in assay [3], 17.1%; in assay [4], 11.3%; in assay [5] it was 24.8%; in assay [6], 19.7%.
Take `Cc1cc(C)c(C)c(CC(C)(CI)CI)c1C`: the growth inhibition in assay [1] was 20.3%; in assay [2], -13.2%; in assay [3] it was -4.7%; in assay [4] it was 0.65%; in assay [5] it was -8.05%; in assay [6], -3.6%.
